GLS inhibitor = inhibitors of human glutaminase (GLS). GLS enzymatic activity, qHTS titration. 0.21% of 410,000 active. Potency, µM (series often up to 45.5 µM), inactives show top-dose activity change, negative = inhibition, usual class: inhibitors; note: % is set by controls: 0 for no effect and ±100 for the full control effect
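Glutamate formation by hKGA was monitored fluorometrically using coupled glutamate oxidase, HRP and Amplex Red. Substrate was added as 1 mM L-glutamine solution; incubation was 30 min at RT after an initial read.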
JMJD2A Tudor = JMJD2A Tudor domain (human) inhibition; AlphaScreen JMJD2A-Tudor / H3K4me3 peptide binding; Potency, µM (titrated, usually from 114 µM), without a hit: at the top dose activity change, negative = inhibition, hits mostly inhibitors; 4.4% of 390,000 active; note: % is set by controls: 0 for no effect and ±100 for the full control effect; nearly all actives have a fitted effect of over 50% in size
HP1b chromo inh = blocks HP1-beta chromodomain binding to methylated histone tails | 0.56% of 390,000 active | Potency, µM (doses to about 114 µM), without a hit: top-dose activity change, negative = inhibition, actives largely listed as inhibitors | AlphaScreen HP1-beta / biotin-H3K9me3 peptide binding; note: nearly all actives have a fitted effect of over 70% in size
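Compound inhibition of the preformed complex between 50 nM HP1-beta and 50 nM biotinylated H3K9me3 peptide was read by AlphaScreen. Buffer was PBS pH 7.4 with 0.01% Tween-20. Incubations ran 30 min at room temperature, with 10 ug/mL donor/acceptor beads.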
G9a inh = G9a (human) methyltransferase inhibition; G9a H3K9 monomethylation, AlphaScreen, 2 h; Potency, µM (series often up to 102 µM), inactives show at the highest dose activity, negative = inhibition, actives largely listed as inhibitors; 8.8% of 350,000 active; note: % is set by controls: 0 for no effect and ±100 for the full control effect; nearly all actives have a fitted effect of over 75% in size
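G9a (20 nM) preincubated 15 min RT with compounds, then 500 nM biotinylated H3K9 peptide and 20 uM SAM added; 2 h RT reaction. Monomethyl-H3K9 product detected by AlphaScreen with anti-H3K9me1 antibody, streptavidin donor and anti-rabbit IgG acceptor beads.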
BAZ2B block = BAZ2B (human) inhibition; Q9UIF8; AlphaScreen BAZ2B-H3K14Ac peptide displacement; Potency, µM (titrated, usually from 114 µM), for the others: top-dose activity change, negative = inhibition, actives largely listed as inhibitors; 4.4% of 360,000 active; AID 504333; note: % is set by controls: 0 for no effect and ±100 for the full control effect; nearly all actives have a fitted effect of over 60% in size
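BAZ2B (50 nM) with biotin-H3(5-23)K14Ac peptide (50 nM) in PBS pH 7.4, 0.01% Tween-20, preformed 30 min, then compound 30 min at room temperature; top concentration 110uM. AlphaScreen streptavidin donor/nickel chelate acceptor beads (10 ug/mL final), 20 min dark, signal read.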
* = called active by the depositor; ? = inconclusive; . = no result given; ! = repeats disagree; [ ] = dose if it differs, or a comment. Hits are enriched below; roughly 10% of the tested compounds scored in any of these assays. Calls come from the whole dose curve; as a rule, active = well fitted curve in the direction sought with a large enough effect; inconclusive = small, poorly fitted or top-dose-only effect, or another doubt; inactive = no such curve, though single readings can be large; an effect the other way counts as inactive or inconclusive. Potency is the fitted concentration of half-maximal effect.

SMILES	GLS inhibitor	JMJD2A Tudor	HP1b chromo inh	G9a inh	BAZ2B block
O=C1NC[C@H](CCCCN2C[C@H](Cc3ccc(O)cc3)N(CC3CCCCC3)C(=O)C2=O)N(CCc2ccc(O)cc2)C1=O	8.5%	.	.	.	.
CCCSc1n[nH]c(NC(C)=O)n1	6.7%	-19.1%	20.6%	?	-5.4%
CN(CCCN(Cc1ccc(Cl)cc1)c1ccc(Br)cn1)C(=S)NCCCc1cnc[nH]1	.	56.2µM*	?	.	.
COc1cc(-c2nn3c(-c4ccco4)nnc3s2)cc(OC)c1OC	.	.	.	21.6%	5.9%
Cc1ccc(N2C(=O)C(CN3CCCCC3)C2c2ccccc2)cc1 (centres undefined)	6.0%	-21.4%	89.1µM*	8.2%[59 µM]	-7.4%
CC(C)(C)c1ccc(/C=N/N2C(=O)CSC2=S)cc1	23.0%	-34.3%	-5.0%	?	?
N#Cc1cc2c([nH]c1=S)CCCC2	?	3.55µM*	-27.9%	1.41µM*	31.6µM*
O=C(O)c1n[nH]c2ccccc12	-5.4%	28.2µM*	-2.3%	?	-27.1%
Cc1ccc(/C=C(\CCC(=O)O)c2nc3ccccc3s2)cc1[N+](=O)[O-]	5.2%	-30.2%	5.3%	-8.1%[59 µM]	-11.2%
Cc1ccc(CNc2nc(N)c([N+](=O)[O-])c(NCCO)n2)cc1	-4.2%	-10.5%	23.6%	-3.6%	-8.9%
CN(C)c1ccc(Cc2cc3c(O)ccc(O)c3cc(Cc3ccc(N(C)C)cc3)c2=O)cc1	-6.4%	3.16µM*	?	.	.
O=[N+]([O-])c1cccc(N/N=C/c2cc([N+](=O)[O-])ccc2O)c1	-22.7%	-7.6%	7.0%	-5.2%	-24.2%
Cc1ccc(-c2cc(C(=O)N3CCCC3)c3ccccc3n2)s1	-10.1%	2.9%	43.8%	20.5%	-9.7%
Cc1ccc(CCNC(=O)C2CCC(=O)N(Cc3ccccc3F)C2)o1 (centres undefined)	-14.5%	?	24.9%	79.4µM*	-24.4%
COc1ccc(NC(=O)c2nc(S(=O)(=O)Cc3cccc(C)c3)ncc2Cl)c(OC)c1	-0.5%	-13.7%	48.2%	-41.1%	-36.6%
COc1ccc(C(CNC(=O)c2cccc(S(=O)(=O)Nc3ccccc3OC)c2)N2CCCCC2)cc1 (centres undefined)	-0.2%	-31.8%	5.8%	.	.
COc1ccc(S(=O)(=O)N(Cc2ccccc2)c2ccccc2C(=O)Nc2ccccc2C(=O)NCc2ccco2)cc1	3.4%	-25.7%	-1.8%	-3.4%	-5.7%
COc1ccc(NC(=O)COC(=O)Cn2cnc3ccccc32)cc1	-3.3%	-3.5%	28.0%	.	.
COc1ccccc1C(=O)NCC(=O)N/N=C/c1ccc([N+](=O)[O-])cc1	3.1%	-18.2%	49.2%	16.1%	5.1%
COc1cccc(CN2CC(C(=O)NCCc3ccc(C)o3)CCC2=O)c1 (centres undefined)	4.9%	-16.6%	-6.9%	39.8µM*	-20.5%
Cc1ccc(OCC(=O)c2cc(C)n(-c3cc(C)on3)c2C)c([N+](=O)[O-])n1	-0.7%	-31.8%	-9.5%	50.1µM*	?
CCCOc1ccc(N2C(=O)CC(N(CCc3ccc(OC)cc3)C(=O)c3cccc(F)c3)C2=O)cc1 (centres undefined)	-1.5%	-28.9%	11.8%	44.7µM*	4.1%
CCn1c(SCC(=O)c2cc(OC)ccc2OC)nnc1C1CC1	8.6%	-19.5%	25.7%	50.1µM*	2.1%
CC1CCCN(c2nc3ccccc3nc2C(C#N)S(=O)(=O)c2ccccc2)C1 (centres undefined)	18.6%	-17.1%	35.8%	?	?
CC1(C)C=C2C(=NN(c3ccccc3)C(N)=C2C#N)CO1	2.6%	-30.1%	38.6%	6.31µM*	-38.1%
Cc1ccc(S(=O)(=O)c2nc(-c3ccccc3Cl)oc2N(C)C)cc1	-7.2%	-22.6%	10.3%	.	-0.9%
CC12COC3(C(=O)Nc4ccc(F)cc4)CC1CCC32C (centres undefined)	2.1%	-7.4%[57.1 µM]	61.0%	9.3%[59 µM]	2.5%
COc1ccc(C(NC(C)=O)c2cc(Cl)c3cccnc3c2O)cc1OC (centres undefined)	-4.8%	56.2µM*	30.2%	8.7%	28.2µM*
